Source: publication PMC7862700, “An all-to-all approach to the identification of sequence-specific readers for epigenetic DNA modifications on cytosine”

Experiments:
Assay in all cases: DAPPL (digital affinity profiling via proximity ligation, sequencing); 10 mM Tris-HCl pH 7.5, 50 mM NaCl, 1 mM DTT, 4% glycerol, room temperature, 30 min; GST-TFs on glutathione beads, 16-mer random dsDNA library, 0.1% formaldehyde crosslink after washing; high values mean tight binding
[1] = target: T1, FLI1 (Homo sapiens, UniProt Q01543 1-452); conditions: protein: recombinant; tags: N-terminal GST; dsDNA, one strand shown
T1 sequence: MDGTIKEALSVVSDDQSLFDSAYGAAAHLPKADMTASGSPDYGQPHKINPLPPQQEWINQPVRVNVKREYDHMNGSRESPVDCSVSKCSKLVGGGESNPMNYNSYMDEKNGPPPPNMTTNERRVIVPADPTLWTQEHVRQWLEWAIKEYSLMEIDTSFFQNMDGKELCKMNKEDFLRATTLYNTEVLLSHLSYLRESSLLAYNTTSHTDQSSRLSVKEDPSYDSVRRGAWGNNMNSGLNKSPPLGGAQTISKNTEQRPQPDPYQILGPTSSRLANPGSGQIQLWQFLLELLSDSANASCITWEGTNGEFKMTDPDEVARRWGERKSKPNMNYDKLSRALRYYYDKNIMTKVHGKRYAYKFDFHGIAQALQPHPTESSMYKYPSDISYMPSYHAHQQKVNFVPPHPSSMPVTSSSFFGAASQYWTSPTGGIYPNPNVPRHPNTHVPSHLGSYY
In short: (§1)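 Beads coated with glutathione captured GST-fused human transcription factors that had been expressed in yeast, and the factors were then given DNA barcodes and pooled with a tag-only sample. The pools were incubated with 200 nmole of a random double-stranded 16-mer DNA library in Tris/NaCl/DTT/glycerol buffer for 30 min at room temperature, washed, crosslinked with 0.1% formaldehyde and proximity-ligated with BsaI/T4 ligase at 37 °C for 1 h. PCR amplification and Illumina NextSeq500 sequencing came last. Binding signal is each hexamer's read frequency for a factor divided by its frequency for the tag-only sample.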

[2] = target: T2, ELK1 (Homo sapiens, UniProt P19419 1-428); conditions: protein: recombinant; tags: N-terminal GST; dsDNA, one strand shown
T2 sequence: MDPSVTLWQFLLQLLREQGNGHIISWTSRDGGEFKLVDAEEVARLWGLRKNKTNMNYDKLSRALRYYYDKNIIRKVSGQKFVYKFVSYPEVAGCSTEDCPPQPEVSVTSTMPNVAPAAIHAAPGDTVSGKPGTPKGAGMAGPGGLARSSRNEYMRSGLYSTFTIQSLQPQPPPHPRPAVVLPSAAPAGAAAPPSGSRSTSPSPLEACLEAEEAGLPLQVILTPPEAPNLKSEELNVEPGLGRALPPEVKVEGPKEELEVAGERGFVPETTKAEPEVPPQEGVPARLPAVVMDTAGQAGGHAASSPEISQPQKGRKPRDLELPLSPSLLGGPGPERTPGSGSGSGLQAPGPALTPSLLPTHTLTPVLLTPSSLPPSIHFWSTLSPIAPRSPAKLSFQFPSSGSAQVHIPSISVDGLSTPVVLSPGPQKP
In short: as §1

[3] = target: T3, GABPA (Homo sapiens, UniProt Q06546 1-454); conditions: protein: recombinant; tags: N-terminal GST; dsDNA, one strand shown
T3 sequence: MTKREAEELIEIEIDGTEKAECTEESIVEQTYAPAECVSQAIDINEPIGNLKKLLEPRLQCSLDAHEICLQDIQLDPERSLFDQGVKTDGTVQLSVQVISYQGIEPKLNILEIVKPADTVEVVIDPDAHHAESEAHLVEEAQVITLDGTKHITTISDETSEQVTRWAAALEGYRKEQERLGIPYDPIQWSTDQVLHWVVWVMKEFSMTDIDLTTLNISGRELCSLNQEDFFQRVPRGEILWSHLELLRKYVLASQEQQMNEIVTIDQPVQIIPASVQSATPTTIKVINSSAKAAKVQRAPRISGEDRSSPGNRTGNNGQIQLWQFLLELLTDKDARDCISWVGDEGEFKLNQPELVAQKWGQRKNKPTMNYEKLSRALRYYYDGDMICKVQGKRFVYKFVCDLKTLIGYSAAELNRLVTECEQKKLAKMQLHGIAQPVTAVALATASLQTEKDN
In short: as §1

[4] = target: T4, ERG (Homo sapiens, UniProt P11308 1-479); conditions: protein: recombinant; tags: N-terminal GST; dsDNA, one strand shown
T4 sequence: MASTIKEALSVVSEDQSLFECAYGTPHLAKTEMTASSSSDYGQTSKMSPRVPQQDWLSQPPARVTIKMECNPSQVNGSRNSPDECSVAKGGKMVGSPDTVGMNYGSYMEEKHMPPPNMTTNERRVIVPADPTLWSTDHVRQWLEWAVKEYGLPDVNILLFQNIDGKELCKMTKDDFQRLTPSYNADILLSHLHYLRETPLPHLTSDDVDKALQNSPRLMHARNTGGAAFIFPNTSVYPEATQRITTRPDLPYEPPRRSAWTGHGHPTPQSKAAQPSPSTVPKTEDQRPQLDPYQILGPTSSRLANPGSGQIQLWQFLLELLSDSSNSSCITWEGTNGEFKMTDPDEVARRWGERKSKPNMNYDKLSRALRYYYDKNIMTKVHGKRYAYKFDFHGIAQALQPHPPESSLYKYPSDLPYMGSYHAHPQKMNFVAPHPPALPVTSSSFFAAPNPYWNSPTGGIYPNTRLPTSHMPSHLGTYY
In short: as §1

[5] = target: ELF1 (Homo sapiens, UniProt P32519 1-619); conditions: protein: recombinant; tags: N-terminal GST; dsDNA, one strand shown
ELF1, sequence (P32519 whole entry): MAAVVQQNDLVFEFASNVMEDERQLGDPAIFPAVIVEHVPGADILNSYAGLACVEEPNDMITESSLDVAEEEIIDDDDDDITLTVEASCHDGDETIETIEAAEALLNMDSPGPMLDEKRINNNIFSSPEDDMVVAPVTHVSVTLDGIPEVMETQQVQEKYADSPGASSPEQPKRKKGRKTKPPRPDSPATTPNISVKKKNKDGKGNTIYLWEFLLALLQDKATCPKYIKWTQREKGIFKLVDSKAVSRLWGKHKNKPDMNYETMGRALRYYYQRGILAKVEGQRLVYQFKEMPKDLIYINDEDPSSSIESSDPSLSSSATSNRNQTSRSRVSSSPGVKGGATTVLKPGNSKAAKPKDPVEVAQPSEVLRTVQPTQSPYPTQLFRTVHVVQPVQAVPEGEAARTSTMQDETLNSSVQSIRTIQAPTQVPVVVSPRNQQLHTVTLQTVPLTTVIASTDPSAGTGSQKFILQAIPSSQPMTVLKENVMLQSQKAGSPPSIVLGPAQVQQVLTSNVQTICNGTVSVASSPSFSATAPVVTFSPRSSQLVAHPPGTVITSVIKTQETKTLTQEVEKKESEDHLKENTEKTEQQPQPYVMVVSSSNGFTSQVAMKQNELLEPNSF
In short: as §1

[6] = target: T5, EHF (Homo sapiens, UniProt Q9NZC4 1-300); conditions: protein: recombinant; tags: N-terminal GST; dsDNA, one strand shown
T5 sequence: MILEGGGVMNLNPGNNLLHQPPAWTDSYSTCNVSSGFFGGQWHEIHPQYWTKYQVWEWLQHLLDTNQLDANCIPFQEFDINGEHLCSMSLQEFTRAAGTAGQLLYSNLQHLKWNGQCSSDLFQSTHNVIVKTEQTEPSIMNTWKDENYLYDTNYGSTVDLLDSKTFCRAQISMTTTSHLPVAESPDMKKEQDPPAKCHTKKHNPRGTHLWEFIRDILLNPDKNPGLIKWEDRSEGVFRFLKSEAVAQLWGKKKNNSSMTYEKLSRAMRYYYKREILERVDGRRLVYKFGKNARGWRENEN
In short: as §1

[7] = target: SPI1 (Homo sapiens, UniProt P17947 1-270); conditions: protein: recombinant; tags: N-terminal GST; dsDNA, one strand shown
In short: as §1

[8] = target: SPIB (Homo sapiens, UniProt Q01892 1-262); conditions: protein: recombinant; tags: N-terminal GST; dsDNA, one strand shown
SPIB, sequence (Q01892 whole entry): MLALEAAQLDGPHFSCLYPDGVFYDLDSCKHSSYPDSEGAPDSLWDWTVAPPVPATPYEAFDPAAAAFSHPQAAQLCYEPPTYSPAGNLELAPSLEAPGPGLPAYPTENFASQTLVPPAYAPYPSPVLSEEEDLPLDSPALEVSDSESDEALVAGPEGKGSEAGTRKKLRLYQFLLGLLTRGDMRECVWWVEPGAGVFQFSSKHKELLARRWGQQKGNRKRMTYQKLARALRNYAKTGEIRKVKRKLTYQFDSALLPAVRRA
In short: as §1

[9] = target: T6, ELK3 (Homo sapiens, UniProt P41970 1-407); conditions: protein: recombinant; tags: N-terminal GST; dsDNA, one strand shown
T6 sequence: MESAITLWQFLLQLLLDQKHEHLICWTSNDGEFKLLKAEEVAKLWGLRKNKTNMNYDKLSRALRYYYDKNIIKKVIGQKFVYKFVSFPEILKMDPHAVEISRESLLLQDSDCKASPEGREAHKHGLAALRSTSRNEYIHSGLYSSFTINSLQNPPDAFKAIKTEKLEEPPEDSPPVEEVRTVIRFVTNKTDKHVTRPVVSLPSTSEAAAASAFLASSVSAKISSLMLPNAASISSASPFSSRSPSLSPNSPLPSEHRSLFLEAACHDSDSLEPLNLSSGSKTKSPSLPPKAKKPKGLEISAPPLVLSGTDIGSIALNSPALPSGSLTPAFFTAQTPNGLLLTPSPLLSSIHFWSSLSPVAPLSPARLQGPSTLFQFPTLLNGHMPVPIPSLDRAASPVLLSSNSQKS
In short: as §1

[10] = target: T7, FEV (Homo sapiens, UniProt Q99581 1-238); conditions: protein: recombinant; tags: N-terminal GST; dsDNA, one strand shown
T7 sequence: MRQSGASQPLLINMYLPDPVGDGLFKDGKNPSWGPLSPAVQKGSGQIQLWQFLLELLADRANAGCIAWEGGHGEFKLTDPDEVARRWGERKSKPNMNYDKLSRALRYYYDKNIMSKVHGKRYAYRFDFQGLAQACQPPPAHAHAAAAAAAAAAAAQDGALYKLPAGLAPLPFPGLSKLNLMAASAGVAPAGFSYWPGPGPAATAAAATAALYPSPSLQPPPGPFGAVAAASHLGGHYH
In short: as §1

[11] = target: ETV5 (Homo sapiens, UniProt P41161 1-510); conditions: protein: recombinant; tags: N-terminal GST; dsDNA, one strand shown
ETV5, sequence (P41161 whole entry): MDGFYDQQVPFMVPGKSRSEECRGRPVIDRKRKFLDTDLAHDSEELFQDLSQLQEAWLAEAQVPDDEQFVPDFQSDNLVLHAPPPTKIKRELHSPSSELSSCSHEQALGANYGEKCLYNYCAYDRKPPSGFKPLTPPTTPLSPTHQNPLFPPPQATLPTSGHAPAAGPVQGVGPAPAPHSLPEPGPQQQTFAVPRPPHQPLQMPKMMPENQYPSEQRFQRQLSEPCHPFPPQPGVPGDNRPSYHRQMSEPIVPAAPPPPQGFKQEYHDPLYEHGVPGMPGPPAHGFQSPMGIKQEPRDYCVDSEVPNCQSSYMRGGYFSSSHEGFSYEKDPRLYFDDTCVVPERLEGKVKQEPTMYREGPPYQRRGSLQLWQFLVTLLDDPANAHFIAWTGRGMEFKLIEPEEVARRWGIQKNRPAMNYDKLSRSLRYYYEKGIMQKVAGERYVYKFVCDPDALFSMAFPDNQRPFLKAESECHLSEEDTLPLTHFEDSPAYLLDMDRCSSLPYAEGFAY
In short: as §1

[12] = target: HSF1 (Homo sapiens, UniProt Q00613 1-529); conditions: protein: recombinant; tags: N-terminal GST; chain copies: 3; dsDNA, one strand shown
HSF1, sequence (Q00613 whole entry): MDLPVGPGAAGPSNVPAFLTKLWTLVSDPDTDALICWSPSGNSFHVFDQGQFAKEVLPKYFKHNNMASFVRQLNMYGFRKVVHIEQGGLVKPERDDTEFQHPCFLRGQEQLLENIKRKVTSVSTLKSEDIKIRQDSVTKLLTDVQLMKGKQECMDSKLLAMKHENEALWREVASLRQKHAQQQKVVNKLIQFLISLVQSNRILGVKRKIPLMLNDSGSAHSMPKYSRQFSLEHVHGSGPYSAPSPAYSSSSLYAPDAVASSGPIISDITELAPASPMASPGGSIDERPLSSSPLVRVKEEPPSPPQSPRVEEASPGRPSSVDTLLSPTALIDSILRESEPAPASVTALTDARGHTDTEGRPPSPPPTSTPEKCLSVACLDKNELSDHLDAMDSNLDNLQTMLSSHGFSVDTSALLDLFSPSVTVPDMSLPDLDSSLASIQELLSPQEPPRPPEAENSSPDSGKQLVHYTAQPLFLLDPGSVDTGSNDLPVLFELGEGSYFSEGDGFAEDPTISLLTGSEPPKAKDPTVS
In short: as §1

[13] = target: T8, SPIC (Homo sapiens, UniProt Q8N5J4 1-248); conditions: protein: recombinant; tags: N-terminal GST; dsDNA, one strand shown
T8 sequence: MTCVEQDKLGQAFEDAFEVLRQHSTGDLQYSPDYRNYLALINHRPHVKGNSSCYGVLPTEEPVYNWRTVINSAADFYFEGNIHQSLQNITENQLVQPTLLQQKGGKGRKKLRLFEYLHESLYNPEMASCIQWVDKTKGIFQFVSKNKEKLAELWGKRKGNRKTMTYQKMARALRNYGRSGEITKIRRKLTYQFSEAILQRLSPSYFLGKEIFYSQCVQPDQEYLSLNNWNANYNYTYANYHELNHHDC
In short: as §1

[14] = target: ELF4 (Homo sapiens, UniProt Q99607 1-663); conditions: protein: recombinant; tags: N-terminal GST; dsDNA, one strand shown
ELF4, sequence (Q99607 whole entry): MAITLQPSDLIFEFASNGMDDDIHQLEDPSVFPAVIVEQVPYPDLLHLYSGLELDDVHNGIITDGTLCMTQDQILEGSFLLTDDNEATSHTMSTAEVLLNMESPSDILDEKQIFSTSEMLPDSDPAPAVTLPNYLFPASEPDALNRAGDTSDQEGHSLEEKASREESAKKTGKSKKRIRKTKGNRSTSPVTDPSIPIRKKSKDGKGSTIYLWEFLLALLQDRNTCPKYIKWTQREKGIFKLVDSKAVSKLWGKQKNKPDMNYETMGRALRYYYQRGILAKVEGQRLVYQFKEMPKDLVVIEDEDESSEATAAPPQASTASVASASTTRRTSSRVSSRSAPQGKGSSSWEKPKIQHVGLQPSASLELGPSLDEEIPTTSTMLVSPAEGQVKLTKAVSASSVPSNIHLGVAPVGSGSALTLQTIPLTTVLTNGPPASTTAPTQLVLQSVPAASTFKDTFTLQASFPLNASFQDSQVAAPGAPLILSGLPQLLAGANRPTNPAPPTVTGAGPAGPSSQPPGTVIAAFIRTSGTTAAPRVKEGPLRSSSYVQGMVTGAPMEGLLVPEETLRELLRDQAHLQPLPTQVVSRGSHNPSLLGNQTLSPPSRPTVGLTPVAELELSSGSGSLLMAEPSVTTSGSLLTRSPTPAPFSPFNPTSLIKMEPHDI
In short: as §1

[15] = target: T9, ELK4 (Homo sapiens, UniProt P28324-2 1-405); conditions: protein: recombinant; tags: N-terminal GST; dsDNA, one strand shown
T9 sequence: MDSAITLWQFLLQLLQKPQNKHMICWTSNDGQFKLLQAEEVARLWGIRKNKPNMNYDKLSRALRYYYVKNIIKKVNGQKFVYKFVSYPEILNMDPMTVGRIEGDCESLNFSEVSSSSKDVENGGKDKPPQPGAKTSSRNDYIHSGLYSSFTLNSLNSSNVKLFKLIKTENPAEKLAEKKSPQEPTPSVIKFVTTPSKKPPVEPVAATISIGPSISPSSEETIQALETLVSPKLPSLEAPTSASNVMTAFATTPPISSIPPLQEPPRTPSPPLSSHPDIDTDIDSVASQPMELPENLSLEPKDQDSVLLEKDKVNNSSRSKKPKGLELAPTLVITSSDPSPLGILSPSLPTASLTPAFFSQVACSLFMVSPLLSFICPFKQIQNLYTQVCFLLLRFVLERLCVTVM
In short: as §1

[16] = target: T10, ETV2 (Homo sapiens, UniProt O00321 1-342); conditions: protein: recombinant; tags: N-terminal GST; dsDNA, one strand shown
T10 sequence: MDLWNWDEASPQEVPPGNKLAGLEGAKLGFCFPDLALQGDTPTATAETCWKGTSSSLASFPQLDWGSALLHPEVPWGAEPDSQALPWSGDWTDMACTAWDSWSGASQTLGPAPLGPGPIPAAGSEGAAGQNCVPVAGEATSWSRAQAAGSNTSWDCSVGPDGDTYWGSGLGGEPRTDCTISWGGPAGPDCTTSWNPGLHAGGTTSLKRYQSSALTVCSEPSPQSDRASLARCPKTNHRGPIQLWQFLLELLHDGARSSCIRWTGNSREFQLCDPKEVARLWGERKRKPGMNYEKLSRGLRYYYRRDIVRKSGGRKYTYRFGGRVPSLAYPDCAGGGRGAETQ
In short: as §1

[17] = target: T11, ELF3 (Homo sapiens, UniProt P78545 1-371); conditions: protein: recombinant; tags: N-terminal GST; dsDNA, one strand shown
T11 sequence: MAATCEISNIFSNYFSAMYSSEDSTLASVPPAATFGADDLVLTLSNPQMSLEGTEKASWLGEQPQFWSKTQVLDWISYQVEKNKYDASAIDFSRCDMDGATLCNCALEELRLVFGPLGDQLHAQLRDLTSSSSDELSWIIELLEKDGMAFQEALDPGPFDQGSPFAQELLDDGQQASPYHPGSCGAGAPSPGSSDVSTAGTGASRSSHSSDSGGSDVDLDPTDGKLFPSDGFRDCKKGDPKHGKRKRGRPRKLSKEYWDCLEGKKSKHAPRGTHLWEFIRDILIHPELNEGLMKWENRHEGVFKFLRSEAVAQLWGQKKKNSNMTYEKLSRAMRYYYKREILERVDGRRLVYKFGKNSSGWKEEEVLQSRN
In short: as §1

[18] = target: CRX (Homo sapiens, UniProt O43186 1-299); conditions: protein: recombinant; tags: N-terminal GST; dsDNA, one strand shown
CRX, sequence (O43186 whole entry): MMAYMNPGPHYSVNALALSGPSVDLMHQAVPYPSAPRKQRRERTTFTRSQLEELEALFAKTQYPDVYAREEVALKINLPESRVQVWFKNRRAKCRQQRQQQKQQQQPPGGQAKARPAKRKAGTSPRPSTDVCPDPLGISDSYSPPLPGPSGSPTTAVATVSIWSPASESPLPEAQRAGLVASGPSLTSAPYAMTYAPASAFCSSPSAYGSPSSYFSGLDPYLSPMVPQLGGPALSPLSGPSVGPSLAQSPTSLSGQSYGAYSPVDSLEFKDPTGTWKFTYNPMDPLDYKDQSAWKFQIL
In short: as §1

[19] = target: ETV1 (Homo sapiens, UniProt P50549 1-477); conditions: protein: recombinant; tags: N-terminal GST; dsDNA, one strand shown
ETV1, sequence (P50549 whole entry): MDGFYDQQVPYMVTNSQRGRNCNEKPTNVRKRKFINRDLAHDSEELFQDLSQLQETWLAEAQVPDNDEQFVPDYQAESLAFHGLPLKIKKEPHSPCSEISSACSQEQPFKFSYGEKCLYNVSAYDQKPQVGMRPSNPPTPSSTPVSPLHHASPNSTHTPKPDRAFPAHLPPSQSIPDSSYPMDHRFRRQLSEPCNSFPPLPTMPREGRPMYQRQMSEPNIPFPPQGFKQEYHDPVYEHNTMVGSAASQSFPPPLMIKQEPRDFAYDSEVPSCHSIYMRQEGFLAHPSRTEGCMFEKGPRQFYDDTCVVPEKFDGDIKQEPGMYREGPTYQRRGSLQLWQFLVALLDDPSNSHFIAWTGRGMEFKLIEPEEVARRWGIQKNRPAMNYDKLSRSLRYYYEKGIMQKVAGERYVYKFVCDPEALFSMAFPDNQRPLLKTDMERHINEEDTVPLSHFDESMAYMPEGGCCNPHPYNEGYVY
In short: as §1

For CTCTAC, the binding signal [1] was 1.51 fold enrichment (6-mer frequency, TF over GST control), the binding signal [2] was 1.51 fold enrichment (6-mer frequency, TF over GST control) and the binding signal [3] was 1.56 fold enrichment (6-mer frequency, TF over GST control). For the same sequence, the binding signal [4] was 1.6 fold enrichment (6-mer frequency, TF over GST control), the binding signal [5] was 1.59 fold enrichment (6-mer frequency, TF over GST control) and the binding signal [6] was 1.54 fold enrichment (6-mer frequency, TF over GST control). For the same sequence, the binding signal [7] was 1.45 fold enrichment (6-mer frequency, TF over GST control), the binding signal [8] was 1.63 fold enrichment (6-mer frequency, TF over GST control) and the binding signal [9] was 1.27 fold enrichment (6-mer frequency, TF over GST control). The binding signal [10] was 1.57 fold enrichment (6-mer frequency, TF over GST control), the binding signal [11] was 1.33 fold enrichment (6-mer frequency, TF over GST control) and the binding signal [12] was 1.37 fold enrichment (6-mer frequency, TF over GST control). For the same sequence, the binding signal [13] was 1.51 fold enrichment (6-mer frequency, TF over GST control), the binding signal [14] was 1.46 fold enrichment (6-mer frequency, TF over GST control) and the binding signal [15] was 1.38 fold enrichment (6-mer frequency, TF over GST control). For the same sequence, the binding signal [16] was 1.35 fold enrichment (6-mer frequency, TF over GST control), the binding signal [17] was 1.47 fold enrichment (6-mer frequency, TF over GST control) and the binding signal [18] was 1.18 fold enrichment (6-mer frequency, TF over GST control). The binding signal [19] was 1.4 fold enrichment (6-mer frequency, TF over GST control).
